Assay results as given in PubChem BioAssay AID1159580 (chemical genetic matrix, 2015).
Several values for one entry are separate records, joined by “and”; a condition that tells them apart may be missing. Identical values can stand only once. The campaign covered roughly 5,500 compounds. About 2,000 (36%) were called active. About 18% were inconclusive and are not listed. Rule as the data show it: active = normalized growth mostly below about 0.91 (no sharp cut-off); inconclusive = no clear call, values can overlap the other calls; inactive = mostly above about 0.92. The list shows a part of the results.

Experiment: chemical genetic growth profiling, strain panel (AID 1159580);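 also: tested at 20 µM; growth read once vehicle control cultures reached saturation at 30 °C; 1 = growth at the plate median or of vehicle wells; lower values mean less growth of the strain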
Conditions: S. cerevisiae deletion strains, growth OD

Measured: normalized growth

CCOC(=O)[C@H](CCc1ccccc1)N[C@H]1CCc2ccccc2N(CC(=O)O)C1=O
inactive: locus YAL013W, strain DEP1, active compounds read low 0.989 | locus YAL021C, strain ccr4, active compounds read low 0.961 | locus YAL026C, strain drs2, active compounds read low 0.959 | locus YAL030W, strain snc1, active compounds read low 0.992 | locus YBL061C, strain skt5, active compounds read low 0.988 | locus YBR009C, strain hhf1, active compounds read low 0.973 | locus YBR021W, strain FUR4, active compounds read low 0.978 | locus YBR023C, strain chs3, active compounds read low 0.989 | locus YBR171W, strain sec66, active compounds read low 0.976 | locus YBR229C, strain ROT2, active compounds read low 0.986 | locus YBR231C, strain swc5, active compounds read low 0.96 | locus YBR279W, strain paf1, active compounds read low 0.987 | locus YCL011C, strain gbp2, active compounds read low 0.992 | locus YCL016C, strain dcc1, active compounds read low 0.981 | locus YCL029C, strain bik1, active compounds read low 0.966 | locus YCL061C, strain MRC1, active compounds read low 0.979 | locus YCL069W, strain vba3, active compounds read low 0.99 | locus YCR088W, strain abp1, active compounds read low 0.975 | locus YDL005C, strain med2, active compounds read low 0.972 | locus YDL035C, strain GPR1, active compounds read low 0.998 | locus YDL040C, strain nat1, active compounds read low 0.995 | locus YDL074C, strain BRE1, active compounds read low 0.998 | locus YDL101C, strain DUN1, active compounds read low 0.983 | locus YDL134C, strain PPH21, active compounds read low 0.998 | locus YDL185W, strain tfp1, active compounds read low 0.978 | locus YDL192W, strain arf1, active compounds read low 0.97 | locus YDR001C, strain nth1, active compounds read low 1.01 | locus YDR069C, strain doa4, active compounds read low 0.978 | locus YDR101C, strain arx1, active compounds read low 0.98 | locus YDR137W, strain rgp1, active compounds read low 0.992 | locus YDR150W, strain NUM1, active compounds read low 0.987 | locus YDR159W, strain sac3, active compounds read low 1.01 | locus YDR162C, strain NBP2, active compounds read low 0.987 | locus YDR195W, strain ref2 0.961 | locus YDR297W, strain sur2, active compounds read low 0.99 | locus YDR318W, strain mcm21, active compounds read low 0.977 | locus YDR334W, strain swr1, active compounds read low 0.988 | locus YDR335W, strain msn5, active compounds read low 0.983 | locus YDR388W, active compounds read low 0.976 | locus YDR392W, strain spt3, active compounds read low 0.963 | locus YDR502C, strain sam2, active compounds read low 0.985 | locus YEL003W, strain gim4, active compounds read low 0.992 | locus YEL037C, strain rad23, active compounds read low 0.982 | locus YEL061C, strain CIN8 (second series), active compounds read low 0.986 | locus YEL061C, strain CIN8, active compounds read low 0.989 | locus YER015W, strain faa2, active compounds read low 0.985 | locus YER016W, strain bim1, active compounds read low 0.979 | locus YER110C, active compounds read low 0.979 | locus YER111C, strain swi4, active compounds read low 1 | locus YER155C, strain BEM2 (second series), active compounds read low 0.902 | locus YER155C, strain BEM2, active compounds read low 0.984 | locus YER167W, strain BCK2, active compounds read low 0.984 | locus YFR010W, strain ubp6, active compounds read low 0.982 | locus YGL078C, strain dbp3, active compounds read low 0.977 | locus YGL086W, strain mad1, active compounds read low 0.988 | locus YGL167C, strain pmr1, active compounds read low 0.983 | locus YGL173C, strain kem1, active compounds read low 0.974 | locus YGL227W, strain vid30, active compounds read low 0.965 | locus YGL240W, strain doc1, active compounds read low 0.949 | locus YGL248W, strain PDE1, active compounds read low 0.983 | locus YGL253W, strain hxk2, active compounds read low 0.999 | locus YGR078C, strain PAC10, active compounds read low 1.01 | locus YGR135W, strain pre9, active compounds read low 0.985 | locus YGR229C, strain SMI1, active compounds read low 0.994 | locus YGR252W, strain gcn5, active compounds read low 1.04 | locus YHR013C, strain ard1, active compounds read low 0.977 | locus YHR027C, strain rpn1, active compounds read low 0.992 | locus YHR030C, strain SLT2, active compounds read low 0.981 and 0.964 | locus YHR079C, strain IRE1 (second series), active compounds read low 0.969 | locus YHR079C, strain IRE1, active compounds read low 0.964 | locus YHR094C, strain hxt1, active compounds read low 0.976 | locus YHR129C, strain ARP1, active compounds read low 0.988 | locus YHR142W, strain chs7, active compounds read low 0.986 | locus YHR200W, strain rpn10, active compounds read low 0.979 | locus YIL066C, strain RNR3, active compounds read low 0.985 | locus YIL073C, strain SPO22, active compounds read low 1.01 | locus YIL125W, strain kgd1, active compounds read low 0.978 | locus YIR030C, strain dcg1, active compounds read low 0.968 | locus YJL092W, strain hpr5, active compounds read low 0.988 | locus YJL095W, strain BCK1 (second series), active compounds read low 0.979 | locus YJL095W, strain BCK1, active compounds read low 0.99 and 0.984 | locus YJL115W, strain asf1, active compounds read low 0.969 | locus YJL129C, strain trk1, active compounds read low 0.973 | locus YJL134W, strain LCB3, active compounds read low 0.979 | locus YJL154C, strain vps35, active compounds read low 0.992 | locus YJL164C, strain tpk1, active compounds read low 0.97 | locus YJL166W, strain qcr8, active compounds read low 0.964 | locus YJL168C, strain set2, active compounds read low 0.973 | locus YJL187C, strain SWE1 (second series), active compounds read low 0.986 | locus YJR043C, strain POL32, active compounds read low 0.984 | locus YJR066W, strain TOR1, active compounds read low 0.942
